Test results from article PMC7862700, “An all-to-all approach to the identification of sequence-specific readers for epigenetic DNA modifications on cytosine”.

Key:
Assay in all cases: DAPPL (digital affinity profiling via proximity ligation, sequencing); 10 mM Tris-HCl pH 7.5, 50 mM NaCl, 1 mM DTT, 4% glycerol, room temperature, 30 min; GST-TFs on glutathione beads, 16-mer random dsDNA library, 0.1% formaldehyde crosslink after washing; high values mean tight binding
FEV = molecular target: T1, FEV (Homo sapiens, UniProt Q99581 1-238); details: protein: recombinant; tags: N-terminal GST; dsDNA, one strand shown
T1 sequence: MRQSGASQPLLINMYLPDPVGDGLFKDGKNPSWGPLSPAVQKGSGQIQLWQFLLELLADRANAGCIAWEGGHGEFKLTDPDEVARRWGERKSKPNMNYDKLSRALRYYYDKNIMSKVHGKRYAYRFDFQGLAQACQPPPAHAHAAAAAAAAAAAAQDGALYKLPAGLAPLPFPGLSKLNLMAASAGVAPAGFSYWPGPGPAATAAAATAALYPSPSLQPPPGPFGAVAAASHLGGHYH
Method in brief: (§1)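 Binding signal is given per hexamer as its read frequency for a factor divided by its frequency in the tag-only sample. GST-fused human transcription factors were expressed in yeast, captured on glutathione beads, barcoded with DNA and pooled with that sample, then incubated with 200 nmole of a 16-mer random double-stranded DNA library in Tris/NaCl/DTT/glycerol buffer for 30 min at room temperature. The pools were then washed, crosslinked, proximity-ligated, amplified by PCR and sequenced on an Illumina NextSeq500.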

ETV5 = ETV5 (Homo sapiens, UniProt P41161 1-510); details: protein: recombinant; tags: N-terminal GST; dsDNA, one strand shown
Method in brief: as §1

HSF1 = HSF1 (Homo sapiens, UniProt Q00613 1-529); details: protein: recombinant; tags: N-terminal GST; chain copies: 3; dsDNA, one strand shown
Method in brief: as §1

SPIC = molecular target: T2, SPIC (Homo sapiens, UniProt Q8N5J4 1-248); details: protein: recombinant; tags: N-terminal GST; dsDNA, one strand shown
T2 sequence: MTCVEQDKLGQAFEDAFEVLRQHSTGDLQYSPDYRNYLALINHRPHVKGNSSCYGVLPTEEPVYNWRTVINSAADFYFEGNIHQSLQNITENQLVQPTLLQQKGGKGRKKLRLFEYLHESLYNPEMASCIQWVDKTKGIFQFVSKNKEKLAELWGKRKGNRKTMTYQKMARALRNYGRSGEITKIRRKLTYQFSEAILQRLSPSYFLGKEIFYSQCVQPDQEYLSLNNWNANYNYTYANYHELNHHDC
Method in brief: as §1

ELF4 = ELF4 (Homo sapiens, UniProt Q99607 1-663); details: protein: recombinant; tags: N-terminal GST; dsDNA, one strand shown
Method in brief: as §1

ELK4 = molecular target: T3, ELK4 (Homo sapiens, UniProt P28324-2 1-405); details: protein: recombinant; tags: N-terminal GST; dsDNA, one strand shown
T3 sequence: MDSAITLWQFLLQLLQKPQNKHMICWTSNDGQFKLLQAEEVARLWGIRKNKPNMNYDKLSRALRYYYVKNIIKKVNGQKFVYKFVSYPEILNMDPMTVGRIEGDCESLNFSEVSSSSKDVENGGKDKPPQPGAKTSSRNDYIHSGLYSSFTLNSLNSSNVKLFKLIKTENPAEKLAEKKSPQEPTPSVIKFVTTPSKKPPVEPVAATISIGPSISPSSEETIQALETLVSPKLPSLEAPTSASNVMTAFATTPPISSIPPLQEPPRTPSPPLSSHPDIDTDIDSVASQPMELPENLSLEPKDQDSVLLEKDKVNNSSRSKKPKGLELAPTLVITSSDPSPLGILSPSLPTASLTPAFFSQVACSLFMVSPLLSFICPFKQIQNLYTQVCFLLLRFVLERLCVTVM
Method in brief: as §1

ETV2 = molecular target: T4, ETV2 (Homo sapiens, UniProt O00321 1-342); details: protein: recombinant; tags: N-terminal GST; dsDNA, one strand shown
T4 sequence: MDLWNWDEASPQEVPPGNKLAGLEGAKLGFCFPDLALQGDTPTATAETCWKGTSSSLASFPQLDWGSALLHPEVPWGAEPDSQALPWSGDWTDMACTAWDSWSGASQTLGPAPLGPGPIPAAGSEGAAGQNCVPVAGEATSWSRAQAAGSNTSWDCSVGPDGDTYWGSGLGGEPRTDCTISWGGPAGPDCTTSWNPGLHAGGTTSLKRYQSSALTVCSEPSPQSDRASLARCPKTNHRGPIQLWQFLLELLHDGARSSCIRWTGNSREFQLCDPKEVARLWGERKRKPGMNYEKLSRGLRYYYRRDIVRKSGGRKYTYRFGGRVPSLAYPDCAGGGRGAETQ
Method in brief: as §1

ELF3 = molecular target: T5, ELF3 (Homo sapiens, UniProt P78545 1-371); details: protein: recombinant; tags: N-terminal GST; dsDNA, one strand shown
T5 sequence: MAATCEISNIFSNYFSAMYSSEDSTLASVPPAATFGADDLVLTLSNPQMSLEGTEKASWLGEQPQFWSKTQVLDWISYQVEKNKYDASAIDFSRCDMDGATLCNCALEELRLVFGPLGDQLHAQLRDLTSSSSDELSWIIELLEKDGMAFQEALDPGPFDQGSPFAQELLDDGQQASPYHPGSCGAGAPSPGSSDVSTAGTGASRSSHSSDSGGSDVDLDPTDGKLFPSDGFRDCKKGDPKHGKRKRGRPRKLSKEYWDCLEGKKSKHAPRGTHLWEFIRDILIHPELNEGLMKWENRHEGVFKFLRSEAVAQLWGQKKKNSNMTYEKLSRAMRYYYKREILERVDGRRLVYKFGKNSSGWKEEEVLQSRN
Method in brief: as §1

CRX = CRX (Homo sapiens, UniProt O43186 1-299); details: protein: recombinant; tags: N-terminal GST; dsDNA, one strand shown
Method in brief: as §1

ETV1 = ETV1 (Homo sapiens, UniProt P50549 1-477); details: protein: recombinant; tags: N-terminal GST; dsDNA, one strand shown
Method in brief: as §1

ERF = molecular target: T6, ERF (Homo sapiens, UniProt P50548 1-548); details: protein: recombinant; tags: N-terminal GST; dsDNA, one strand shown
T6 sequence: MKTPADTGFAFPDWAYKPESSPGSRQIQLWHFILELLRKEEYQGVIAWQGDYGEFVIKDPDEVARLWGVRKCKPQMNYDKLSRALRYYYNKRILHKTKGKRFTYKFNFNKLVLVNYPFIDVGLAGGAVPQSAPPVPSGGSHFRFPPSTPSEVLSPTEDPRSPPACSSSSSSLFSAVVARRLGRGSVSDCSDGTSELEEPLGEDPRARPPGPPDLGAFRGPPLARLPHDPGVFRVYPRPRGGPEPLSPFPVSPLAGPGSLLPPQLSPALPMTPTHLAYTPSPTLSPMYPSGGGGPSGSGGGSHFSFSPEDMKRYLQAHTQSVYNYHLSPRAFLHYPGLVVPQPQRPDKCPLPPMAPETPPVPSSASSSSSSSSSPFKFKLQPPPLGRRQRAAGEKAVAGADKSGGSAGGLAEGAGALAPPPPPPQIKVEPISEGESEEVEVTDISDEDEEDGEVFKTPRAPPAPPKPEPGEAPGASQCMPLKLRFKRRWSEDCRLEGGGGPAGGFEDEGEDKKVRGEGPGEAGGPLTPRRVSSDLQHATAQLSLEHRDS
Method in brief: as §1

ETV3L = molecular target: T7, ETV3L (Homo sapiens, UniProt Q6ZN32 1-361); details: protein: recombinant; tags: N-terminal GST; dsDNA, one strand shown
T7 sequence: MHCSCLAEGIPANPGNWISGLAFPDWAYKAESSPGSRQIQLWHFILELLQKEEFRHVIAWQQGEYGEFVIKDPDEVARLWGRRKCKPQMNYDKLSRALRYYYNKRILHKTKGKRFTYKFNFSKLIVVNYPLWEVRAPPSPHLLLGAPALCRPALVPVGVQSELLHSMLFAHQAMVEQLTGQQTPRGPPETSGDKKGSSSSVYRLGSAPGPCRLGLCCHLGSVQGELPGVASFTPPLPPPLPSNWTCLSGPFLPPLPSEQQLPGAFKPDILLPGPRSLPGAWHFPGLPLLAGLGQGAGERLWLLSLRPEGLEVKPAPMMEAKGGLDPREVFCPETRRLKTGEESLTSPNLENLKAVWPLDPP
Method in brief: as §1

ETS2 = molecular target: T8, ETS2 (Homo sapiens, UniProt P15036 1-469); details: protein: recombinant; tags: N-terminal GST; dsDNA, one strand shown
T8 sequence: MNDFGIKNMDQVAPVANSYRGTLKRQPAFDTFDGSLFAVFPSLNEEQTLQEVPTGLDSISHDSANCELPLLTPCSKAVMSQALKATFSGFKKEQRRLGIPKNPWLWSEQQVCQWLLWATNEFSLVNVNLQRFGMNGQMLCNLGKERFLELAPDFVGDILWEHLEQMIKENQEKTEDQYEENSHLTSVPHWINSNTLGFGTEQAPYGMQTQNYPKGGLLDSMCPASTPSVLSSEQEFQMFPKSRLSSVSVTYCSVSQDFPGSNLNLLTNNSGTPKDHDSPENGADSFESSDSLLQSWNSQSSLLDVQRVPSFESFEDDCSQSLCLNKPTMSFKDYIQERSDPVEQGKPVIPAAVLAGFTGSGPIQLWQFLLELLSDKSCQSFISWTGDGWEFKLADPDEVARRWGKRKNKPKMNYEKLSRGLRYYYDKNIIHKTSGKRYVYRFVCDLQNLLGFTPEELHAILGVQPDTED
Method in brief: as §1

SPDEF = molecular target: T9, SPDEF (Homo sapiens, UniProt O95238 1-335); details: protein: recombinant; tags: N-terminal GST; dsDNA, one strand shown
T9 sequence: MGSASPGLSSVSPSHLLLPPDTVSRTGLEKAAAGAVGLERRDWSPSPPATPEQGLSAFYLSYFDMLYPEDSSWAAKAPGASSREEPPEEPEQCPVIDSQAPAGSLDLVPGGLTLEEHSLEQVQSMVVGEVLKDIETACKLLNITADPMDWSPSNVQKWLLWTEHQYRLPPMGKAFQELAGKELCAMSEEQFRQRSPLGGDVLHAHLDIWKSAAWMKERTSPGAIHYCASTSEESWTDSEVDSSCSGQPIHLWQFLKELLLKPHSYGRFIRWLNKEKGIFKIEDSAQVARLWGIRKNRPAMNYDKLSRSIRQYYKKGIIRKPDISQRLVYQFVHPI
Method in brief: as §1

ETV7 = molecular target: T10, ETV7 (Homo sapiens, UniProt Q9Y603 1-341); details: protein: recombinant; tags: N-terminal GST; dsDNA, one strand shown
T10 sequence: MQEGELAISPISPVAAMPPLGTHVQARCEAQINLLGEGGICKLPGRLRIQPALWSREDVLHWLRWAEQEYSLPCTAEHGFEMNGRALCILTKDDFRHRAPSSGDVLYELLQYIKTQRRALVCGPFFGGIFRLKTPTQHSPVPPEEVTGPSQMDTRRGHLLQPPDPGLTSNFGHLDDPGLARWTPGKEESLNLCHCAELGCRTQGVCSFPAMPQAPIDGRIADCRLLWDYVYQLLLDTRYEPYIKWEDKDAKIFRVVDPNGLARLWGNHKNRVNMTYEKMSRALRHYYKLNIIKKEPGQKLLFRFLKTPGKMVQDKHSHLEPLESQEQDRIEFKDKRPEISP
Method in brief: as §1

ELF5 = molecular target: T11, ELF5 (Homo sapiens, UniProt Q9UKW6-2 1-255); details: protein: recombinant; tags: N-terminal GST; dsDNA, one strand shown
T11 sequence: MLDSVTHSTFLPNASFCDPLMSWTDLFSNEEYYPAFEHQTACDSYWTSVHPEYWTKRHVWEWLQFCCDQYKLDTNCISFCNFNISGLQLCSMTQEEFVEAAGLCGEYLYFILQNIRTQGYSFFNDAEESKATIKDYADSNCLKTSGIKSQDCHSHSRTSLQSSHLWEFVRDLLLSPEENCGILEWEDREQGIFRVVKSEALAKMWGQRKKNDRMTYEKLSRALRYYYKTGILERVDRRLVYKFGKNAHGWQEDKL
Method in brief: as §1

ETV3 = molecular target: T12, ETV3 (Homo sapiens, UniProt P41162-2 1-143); details: protein: recombinant; tags: N-terminal GST; dsDNA, one strand shown
T12 sequence: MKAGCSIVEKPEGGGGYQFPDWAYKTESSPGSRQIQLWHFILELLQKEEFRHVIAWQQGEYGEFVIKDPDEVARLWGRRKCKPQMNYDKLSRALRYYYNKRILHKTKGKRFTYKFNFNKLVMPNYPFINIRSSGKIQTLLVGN
Method in brief: as §1

ETV6 = ETV6 (Homo sapiens, UniProt P41212 1-452); details: protein: recombinant; tags: N-terminal GST; dsDNA, one strand shown
Method in brief: as §1

Sequence of ETV6 (P41212 whole entry): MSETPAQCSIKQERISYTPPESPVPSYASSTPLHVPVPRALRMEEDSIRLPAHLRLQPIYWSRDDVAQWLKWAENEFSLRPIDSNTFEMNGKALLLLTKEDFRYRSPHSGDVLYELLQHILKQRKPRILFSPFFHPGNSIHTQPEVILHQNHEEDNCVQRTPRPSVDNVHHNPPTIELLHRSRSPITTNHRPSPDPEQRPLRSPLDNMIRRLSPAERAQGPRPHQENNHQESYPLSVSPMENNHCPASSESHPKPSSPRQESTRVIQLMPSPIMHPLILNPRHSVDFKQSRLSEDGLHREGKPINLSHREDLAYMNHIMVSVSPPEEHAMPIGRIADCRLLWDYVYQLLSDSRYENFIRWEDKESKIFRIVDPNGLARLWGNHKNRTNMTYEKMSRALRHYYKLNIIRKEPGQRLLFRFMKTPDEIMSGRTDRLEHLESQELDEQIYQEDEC
Sequence of CRX (O43186 whole entry): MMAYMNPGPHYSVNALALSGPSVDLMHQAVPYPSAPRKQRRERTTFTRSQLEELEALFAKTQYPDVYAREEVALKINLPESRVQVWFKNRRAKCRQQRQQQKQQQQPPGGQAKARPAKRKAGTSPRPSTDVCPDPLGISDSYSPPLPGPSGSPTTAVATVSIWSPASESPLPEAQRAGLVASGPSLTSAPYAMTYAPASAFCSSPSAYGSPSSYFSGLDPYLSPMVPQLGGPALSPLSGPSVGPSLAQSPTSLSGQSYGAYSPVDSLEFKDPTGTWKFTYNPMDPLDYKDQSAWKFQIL
Sequence of ETV1 (P50549 whole entry): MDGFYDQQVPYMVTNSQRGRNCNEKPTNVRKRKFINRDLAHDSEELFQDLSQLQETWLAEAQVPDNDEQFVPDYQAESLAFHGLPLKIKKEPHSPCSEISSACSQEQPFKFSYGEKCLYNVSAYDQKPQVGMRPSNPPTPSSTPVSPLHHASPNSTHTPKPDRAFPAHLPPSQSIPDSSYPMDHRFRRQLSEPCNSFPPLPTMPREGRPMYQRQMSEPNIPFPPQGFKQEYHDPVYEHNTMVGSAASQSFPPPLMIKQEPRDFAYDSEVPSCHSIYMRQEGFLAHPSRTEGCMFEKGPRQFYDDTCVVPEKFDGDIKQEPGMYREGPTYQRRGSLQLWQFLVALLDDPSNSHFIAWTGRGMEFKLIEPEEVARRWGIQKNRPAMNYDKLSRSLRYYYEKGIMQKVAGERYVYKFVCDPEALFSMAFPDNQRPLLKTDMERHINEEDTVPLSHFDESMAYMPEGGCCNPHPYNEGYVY
Sequence of ETV5 (P41161 whole entry): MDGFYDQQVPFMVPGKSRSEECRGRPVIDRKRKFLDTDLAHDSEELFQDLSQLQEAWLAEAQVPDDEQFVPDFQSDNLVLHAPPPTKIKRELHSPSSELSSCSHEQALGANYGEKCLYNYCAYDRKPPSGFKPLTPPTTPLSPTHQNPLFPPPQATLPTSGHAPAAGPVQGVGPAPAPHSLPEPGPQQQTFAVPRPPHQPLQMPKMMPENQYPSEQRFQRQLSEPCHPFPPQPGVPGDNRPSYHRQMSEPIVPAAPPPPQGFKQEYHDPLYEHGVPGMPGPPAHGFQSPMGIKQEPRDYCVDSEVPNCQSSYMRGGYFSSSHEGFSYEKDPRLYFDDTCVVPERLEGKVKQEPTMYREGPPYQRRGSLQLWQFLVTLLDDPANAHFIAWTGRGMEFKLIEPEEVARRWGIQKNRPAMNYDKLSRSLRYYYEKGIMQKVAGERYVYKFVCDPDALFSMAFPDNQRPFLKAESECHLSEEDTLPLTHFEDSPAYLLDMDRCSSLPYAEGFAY
Sequence of ELF4 (Q99607 whole entry): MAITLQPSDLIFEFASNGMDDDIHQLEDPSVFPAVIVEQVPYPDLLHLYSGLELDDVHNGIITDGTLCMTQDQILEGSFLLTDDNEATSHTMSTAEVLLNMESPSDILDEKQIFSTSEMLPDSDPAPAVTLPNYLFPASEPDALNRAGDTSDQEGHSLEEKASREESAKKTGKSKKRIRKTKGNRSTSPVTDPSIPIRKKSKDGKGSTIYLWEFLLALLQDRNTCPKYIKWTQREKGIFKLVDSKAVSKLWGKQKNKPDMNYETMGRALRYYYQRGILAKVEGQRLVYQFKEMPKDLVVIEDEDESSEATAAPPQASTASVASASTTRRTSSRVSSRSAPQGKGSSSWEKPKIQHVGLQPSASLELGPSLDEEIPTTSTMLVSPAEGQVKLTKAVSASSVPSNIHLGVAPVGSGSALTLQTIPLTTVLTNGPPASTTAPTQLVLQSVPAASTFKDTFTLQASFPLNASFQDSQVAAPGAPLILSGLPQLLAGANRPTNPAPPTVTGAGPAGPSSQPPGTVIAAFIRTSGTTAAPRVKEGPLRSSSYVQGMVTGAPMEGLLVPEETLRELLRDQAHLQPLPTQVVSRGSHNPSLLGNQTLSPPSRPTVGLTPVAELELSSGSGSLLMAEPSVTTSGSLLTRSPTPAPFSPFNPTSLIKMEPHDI
Sequence of HSF1 (Q00613 whole entry): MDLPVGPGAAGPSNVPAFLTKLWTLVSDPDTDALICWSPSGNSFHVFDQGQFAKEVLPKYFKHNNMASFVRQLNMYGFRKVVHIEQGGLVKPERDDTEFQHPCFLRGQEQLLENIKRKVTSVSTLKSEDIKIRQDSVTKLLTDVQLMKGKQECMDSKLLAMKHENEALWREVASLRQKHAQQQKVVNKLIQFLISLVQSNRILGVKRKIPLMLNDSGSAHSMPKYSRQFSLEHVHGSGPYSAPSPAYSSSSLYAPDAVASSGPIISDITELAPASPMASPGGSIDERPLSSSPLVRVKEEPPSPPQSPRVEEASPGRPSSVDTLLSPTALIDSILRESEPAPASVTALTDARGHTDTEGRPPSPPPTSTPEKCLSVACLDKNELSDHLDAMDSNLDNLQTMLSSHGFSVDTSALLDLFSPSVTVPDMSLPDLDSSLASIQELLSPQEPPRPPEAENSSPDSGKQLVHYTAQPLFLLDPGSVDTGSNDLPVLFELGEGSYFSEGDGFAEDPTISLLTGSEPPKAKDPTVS

Sequence: TCACCT
- binding signal (FEV): 1.17 fold enrichment (6-mer frequency, TF over GST control)
- binding signal (ETV5): 1.18 fold enrichment (6-mer frequency, TF over GST control)
- binding signal (HSF1): 1.03 fold enrichment (6-mer frequency, TF over GST control)
- binding signal (SPIC): 1.31 fold enrichment (6-mer frequency, TF over GST control)
- binding signal (ELF4): 1.33 fold enrichment (6-mer frequency, TF over GST control)
- binding signal (ELK4): 1.12 fold enrichment (6-mer frequency, TF over GST control)
- binding signal (ETV2): 1.21 fold enrichment (6-mer frequency, TF over GST control)
- binding signal (ELF3): 1.25 fold enrichment (6-mer frequency, TF over GST control)
- binding signal (CRX): 1.15 fold enrichment (6-mer frequency, TF over GST control)
- binding signal (ETV1): 1.19 fold enrichment (6-mer frequency, TF over GST control)
- binding signal (ERF): 1.2 fold enrichment (6-mer frequency, TF over GST control)
- binding signal (ETV3L): 1.17 fold enrichment (6-mer frequency, TF over GST control)
- binding signal (ETS2): 1.09 fold enrichment (6-mer frequency, TF over GST control)
- binding signal (SPDEF): 1.22 fold enrichment (6-mer frequency, TF over GST control)
- binding signal (ETV7): 1.19 fold enrichment (6-mer frequency, TF over GST control)
- binding signal (ELF5): 1.21 fold enrichment (6-mer frequency, TF over GST control)
- binding signal (ETV3): 1.2 fold enrichment (6-mer frequency, TF over GST control)
- binding signal (ETV6): 1.19 fold enrichment (6-mer frequency, TF over GST control)
